From PubChem
Compounds with a hit are over-represented: about 0.97% of the library has one in this group of screens.
RPL19A TOR yeast: alters RPL19A-GFP fluorescence in TOR pathway yeast screen; S. cerevisiae RPL19A-GFP strain, flow cytometry, 3 h; active compounds read low; percent response vs DMSO, % at 10 µM; actives 0.3% (n = 330,000); AID 2025;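 active means percent response vs DMSO below 50%; inconclusive means fewer than 70 events counted for the yeast strain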;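 further: median channel GFP fluorescence of the barcoded RPL19A-GFP strain; ratio of sample median GFP to plate DMSO average so 100% = DMSO; lower means less RPL19A-GFP as with rapamycin TOR inhibition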
AGP1 TOR yeast: yeast TOR pathway AGP1-GFP modulation. S. cerevisiae AGP1-GFP multiplex flow cytometry, 3 h; GFP as percent of DMSO wells. GFP response vs DMSO, % at 10 µM. actives 0.02% (n = 320,000). AID 2066;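 active means GFP response relative to DMSO above a set limit, near screen average plus 3 SD, cut at about 150% in these data; inconclusive means fewer than 70 cells counted for the yeast strain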;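 further: median GFP channel fluorescence of the gated AGP1 strain per well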
JMJD2C inh: blocks human GASC-1 demethylase activity. Q9H3R0. actives 0.069% (n = 330,000). GST-JMJD2C(1-420) H3K9me3 demethylation, DELFIA europium. AID 2099. inhibition, % at 2.35 µM;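 active means more than half of a compound's replicate wells show inhibition beyond 50%, single wells judged on their own value; inconclusive means some, but no more than half, of replicates pass 50% inhibition; inactive means no replicate passes 50% inhibition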;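 further: signal counts dimethyl H3K9 product captured on neutravidin plate; 0% = median of DMSO wells and 100% = 0.3 times that DMSO median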
Target sequence (Q9H3R0 1-420 limits assumed): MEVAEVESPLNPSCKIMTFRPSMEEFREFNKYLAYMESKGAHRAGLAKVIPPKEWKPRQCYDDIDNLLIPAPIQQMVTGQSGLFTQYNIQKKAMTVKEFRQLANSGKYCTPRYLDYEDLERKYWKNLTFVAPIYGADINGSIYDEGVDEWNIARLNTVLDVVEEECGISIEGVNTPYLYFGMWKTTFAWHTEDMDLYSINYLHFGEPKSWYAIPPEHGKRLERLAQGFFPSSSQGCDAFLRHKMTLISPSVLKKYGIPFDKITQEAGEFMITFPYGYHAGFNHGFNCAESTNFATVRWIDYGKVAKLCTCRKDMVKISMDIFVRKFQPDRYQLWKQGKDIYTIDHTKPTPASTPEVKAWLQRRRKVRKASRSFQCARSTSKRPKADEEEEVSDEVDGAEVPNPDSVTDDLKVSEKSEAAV
CIT2-GFP yeast: yeast TOR pathway CIT2-GFP modulation. S. cerevisiae CIT2-GFP strain, flow cytometry, 3 h; 100 means same as DMSO wells. GFP response vs DMSO, % at 10 µM. actives 0.065% (n = 320,000);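 active means GFP response relative to DMSO above a set limit, near the screen mean plus 3 SD, cut at about 150% in these data; inconclusive means Fewer than 70 cells measured for a yeast strain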;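 further: ratio of well median GFP fluorescence to mean of DMSO wells on the plate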
LAP4-GFP MLPCN: alters LAP4-GFP fluorescence in TOR pathway yeast screen. S. cerevisiae LAP4-GFP multiplex, flow cytometry GFP, 3 h; median GFP as percent of DMSO wells. GFP response vs DMSO, % at 10 µM. actives 0.34% (n = 320,000);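 active means GFP response vs DMSO above a set limit, about the screen mean plus 3 SD, cut at about 150% in these data; inconclusive means under 70 cell events counted for the yeast strain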
MEP2 TOR yeast: yeast TOR pathway MEP2-GFP modulation; S. cerevisiae MEP2-GFP strain, flow cytometry GFP, 3 h; 100% = DMSO control level; actives 0.51% (n = 330,000); GFP response vs DMSO, % at 10 µM;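 active means GFP response versus DMSO above a set limit, roughly screen mean plus 3 SD, cut at about 180% in these data; inconclusive means fewer than 70 cells counted for a yeast strain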;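 further: median GFP fluorescence of the barcode-gated MEP2-GFP cells per well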
Active calls of the source: *; ? = inconclusive; · = no result shown; [ ] = remark or other dose.

SMILES	RPL19A TOR yeast	AGP1 TOR yeast	JMJD2C inh	CIT2-GFP yeast	LAP4-GFP MLPCN	MEP2 TOR yeast
CC(C)C(=O)Nc1ccc(-c2nc3ccccc3c(=O)o2)cc1	94	84	-24	83	95	88
O=C(C1CC1)N1CCc2cc(S(=O)(=O)N3CCN(c4ccccc4)CC3)ccc21	14*[may fluoresce violet]	?	2	?	80	164
O=C(CCS(=O)(=O)c1ccccc1)NNC(=O)CSc1ccccc1F	102	104	-3	111	97	104
COc1ccc(-c2[nH]ncc2CN(CCO)Cc2cccs2)c(F)c1	102	103	-5	118	129	198*
Oc1c(Br)cc(Br)cc1C=NCc1ccccc1	101	93	-12	80	151*	97
C#CCOCCOCCOCCNc1nc(N2CCN(C(=O)CCCCCCCCCCNC(=O)[C@H]([C@@H](C)CC)n3cc(CCCCCN)nn3)CC2)nc(N2CCN(C(=O)CCCCCCCCCCNC(=O)[C@@H]([C@H](C)O)n3cc(C)nn3)CC2)n1	88	75	3	63	121	91
O=C(Nc1ccccc1)/C(=C/c1ccc(O)cc1)NC(=O)c1ccco1	53	?	-8	?	101	533*[may fluoresce violet]
C=CCn1c(CCc2cc(C(C)(C)C)c(O)c(C(C)(C)C)c2)n[nH]c1=S	100	97	-11	104	100	109
Cc1cccn2c(=O)c3cc(C(=O)NCCc4ccccc4)c(=N)n(CC4CCCO4)c3nc12 (centres undefined)	104	93	-3	90	91	101
O=C(CCN1CCOCC1)NC1CCCN(Cc2ccccc2F)C1 (centres undefined)	98	96	1	106	74	88
Clc1ccc(-n2nnnc2Sc2ncnc3sccc23)cc1	89	109	10	105	151*	104
O=S(=O)(Nc1nc2ccccc2nc1Cl)c1ccccc1	107	98	4	98	90	104
Fc1ccc(CNc2ncccn2)cc1	30*[may fluoresce violet]	?	-21	?	60	190*[may fluoresce violet]
Cc1c(NC(=O)/C=C/c2cn(-c3ccccc3)nc2-c2ccccc2)c(=O)n(-c2ccccc2)n1C	64	·	6	?	87	175*[may fluoresce violet]
O=C(NCCCSc1ccccc1)c1cc(Br)ccc1O	107	84	12	99	154*	110
CCc1nn(CC(=O)NCc2cccnc2)c(=O)c2cc3occc3n12	97	97	-6	97	99	100
Cc1nn(C)c(C(=O)Sc2cccc(Cl)c2)c1[N+](=O)[O-]	107	110	-7	103	154*	97
COc1ccc(NC(=O)CSc2nnc(NC(=O)C3CCC3)s2)c(OC)c1	46*[may fluoresce violet]	?	-4	?	90	199*[may fluoresce violet]
COc1ccc(OCC(O)Cn2cnc(-c3ccc(Br)cc3)c2)cc1 (centres undefined)	98	100	-34	95	108	100
O=C(Nc1nccs1)C1CCCN1S(=O)(=O)c1ccc(F)cc1 (centres undefined)	105	114	-7	172*	122	132
CCc1nnc(NC(=O)c2ccc(S(=O)(=O)N(C)Cc3ccccc3)cc2)o1	92	101	1	95	186*	113
CNc1nc(-c2cccs2)cc(C(F)(F)F)c1C#N	47*[may fluoresce violet]	17	5	?	99	592*[may fluoresce violet]
O=[N+]([O-])c1cc(/C=N/O)ccc1Oc1cccc(Cl)c1	117	99	-1	107	78	117
CCc1cc(C(=O)O)c(NC(=O)C(c2ccccc2)c2ccccc2)s1	59	·	9	?	96	218*[may fluoresce violet]
CC1CCN(C(=O)CSc2nnc(CNC(=O)c3ccc(S(=O)(=O)N(C)C)cc3)o2)CC1	98	99	9	101	101	101
SMILES	RPL19A TOR yeast	AGP1 TOR yeast	JMJD2C inh	CIT2-GFP yeast	LAP4-GFP MLPCN	MEP2 TOR yeast
CCCCCc1c(C)[nH]c2nc3ccccc3n2c1=O	101	96	1	105	99	106
CCN(CCCNC(=O)Cn1ncc2c([nH]c3ccc(C)cc32)c1=O)Cc1ccccc1	97	105	1	103	87	96
O=C(O)COc1ccccc1C(Nc1cccnc1)c1cc(Cl)c2cccnc2c1O (centres undefined)	·	·	-15	·	·	·
Cc1ccc(NC(=O)c2ccc(Cn3cc(Br)cn3)o2)cc1	44*[may fluoresce violet]	74	-2	?	95	206*[may fluoresce violet]
O=C(C1CCN(S(=O)(=O)c2cccc3nonc23)CC1)N1CCCCC1	17*[may fluoresce violet]	?	-13	?	?	?
Cc1cc(C)c2c(n1)nn1c(NCCCN(C)C)cc(C)nc21	35*[may fluoresce violet]	46	0	?	106	259*[may fluoresce violet]
C#CCOCCOCCOCCNc1nc(N2CCN(C(=O)[C@H](CCCCN)n3cc([C@@H](N)[C@H](C)CC)nn3)CC2)nc(N2CCN(C(=O)[C@H](CCC(=O)O)n3cc([C@@H](N)CCSC)nn3)CC2)n1	100	101	52*	106	100	96
COc1ccc(OC)c(S(=O)(=O)Nc2cc3c4c(c2)C(C)C(=O)N4CCC3)c1 (centres undefined)	99	111	0	100	96	102
Cc1ccc(C2=NOC(=O)/C2=C\c2ccccc2)cc1	96	96	-3	101	142	93
O=C(c1ccccc1Br)N1N=C(c2ccccc2)CC1c1ccccc1F (centres undefined)	19*[may fluoresce violet]	?	6	?	65	790*[may fluoresce violet]
O=C(N/N=C/c1sc(=O)n(Cc2ccc(Br)cc2)c1Cl)c1ccco1	52	?	-34	?	56	238*[may fluoresce violet]
Oc1ccccc1OCc1nc2ccccc2s1	57	?	-3	?	111	179*[may fluoresce violet]
CCOc1ccc(OCc2ccc(C(=O)N/N=C(\C)c3ccccn3)cc2)cc1	91	93	-18	105	138	110
CCCCS(=O)(=O)NC1=NCN(CCO)CN1	61	?	1	?	75	303*[may fluoresce violet]
COc1ccc(S(=O)(=O)Nc2ccccc2)cc1	27*[may fluoresce violet]	?	20	?	89	208*[may fluoresce violet]
N=c1c(C(=O)NC2CCCC2)cc2c(=O)n3ccccc3nc2n1CCN1CCOCC1	37*[may fluoresce violet]	?	1	?	79	216*[may fluoresce violet]
CCOc1ccccc1NC(=O)COC(=O)COc1c(Cl)cc(Cl)c2ccc(C)nc12	96	104	5	95	104	93
